A selection: hits, their analogues and other compounds. The true share with any hit is near 4.8%.
CSC inhib: cancer stem cell inhibition | AID 2717 | cancer stem cell-like cells viability, luminescence | 300,000 compounds, 1.1% hits | inhibition, % at 7.5 µM; in the data active = inhibition above about 75%; tested in HMLE shEcad cells
Mdm2-MdmX inh: inhibitors of human Mdm2/MdmX interaction | O15151+Q00987 | SaOS-2 split-luciferase Mdm2/MdmX complementation, luminescence | inhibition, % at 8 µM | 330,000 compounds, 3% hits | AID 485346;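 active = inhibition of at least 50% at 8 µM in the primary screen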
Target sequence (O15151 whole entry, looked up): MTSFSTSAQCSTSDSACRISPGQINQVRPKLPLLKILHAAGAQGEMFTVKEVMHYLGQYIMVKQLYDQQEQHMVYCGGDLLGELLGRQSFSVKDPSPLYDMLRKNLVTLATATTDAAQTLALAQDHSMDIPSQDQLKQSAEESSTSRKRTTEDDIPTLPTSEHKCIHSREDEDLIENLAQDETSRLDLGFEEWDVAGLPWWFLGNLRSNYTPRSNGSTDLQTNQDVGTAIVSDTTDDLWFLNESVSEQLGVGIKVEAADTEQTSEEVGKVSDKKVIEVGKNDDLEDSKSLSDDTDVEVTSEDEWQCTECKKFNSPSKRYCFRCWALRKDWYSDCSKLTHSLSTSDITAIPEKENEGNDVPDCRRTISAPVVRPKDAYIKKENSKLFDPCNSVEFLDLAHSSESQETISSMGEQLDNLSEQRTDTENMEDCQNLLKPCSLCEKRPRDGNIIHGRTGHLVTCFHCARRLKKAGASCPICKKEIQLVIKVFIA
Target sequence (Q00987 whole entry, looked up): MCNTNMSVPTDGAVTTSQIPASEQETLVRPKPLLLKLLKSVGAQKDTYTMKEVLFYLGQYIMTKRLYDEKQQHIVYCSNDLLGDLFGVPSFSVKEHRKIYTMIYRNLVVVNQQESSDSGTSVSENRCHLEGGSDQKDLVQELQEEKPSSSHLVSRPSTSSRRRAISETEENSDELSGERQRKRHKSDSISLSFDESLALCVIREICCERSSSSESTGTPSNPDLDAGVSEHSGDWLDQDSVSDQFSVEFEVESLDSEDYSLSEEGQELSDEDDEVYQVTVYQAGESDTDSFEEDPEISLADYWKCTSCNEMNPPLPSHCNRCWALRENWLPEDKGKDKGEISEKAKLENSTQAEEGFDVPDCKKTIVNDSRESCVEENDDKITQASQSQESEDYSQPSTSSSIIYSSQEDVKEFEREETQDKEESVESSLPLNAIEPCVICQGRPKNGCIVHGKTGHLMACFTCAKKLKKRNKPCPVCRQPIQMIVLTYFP
MPTP inh: inhibitors of mitochondrial permeability transition pore; 360,000 compounds, 1.4% hits; inhibition, % at 10 µM; isolated mouse mitochondria, Ca2+ swelling absorbance, 30 min;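 active = inhibition of 50% or more, scaled per plate between neutral and stimulator controls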;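 also: 0% = DMSO wells given calcium and 100% = 1 mM EGTA wells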
Beta cell apopt: blocks beta cell apoptosis; INS-1E cytokine-induced death, ATP luminescence, 48 h; percent of positive-control rescue, neutral wells zero; protection from apoptosis, % (test concentration not listed); 300,000 compounds, 0.8% hits; AID 435005;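 active = Every replicate reaches about 75%, or at least half do and their mean reaches it too, limit read from the data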;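 also: 0% = cytokine-treated negative control wells and 100% = positive control rescue; higher means more ATP so stronger rescue from cytokine killing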
Calb FLC: affects C. albicans growth with fluconazole; C. albicans CaCi-2 (fluconazole-resistant clinical isolate) + fluconazole, Alamar Blue growth, 48 h; growth inhibition, % (test concentration not listed); 300,000 compounds, 0.57% hits;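 active = growth inhibition above about 58% in most replicates, limit read from the data, passing the limit was not always enough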;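 also: all wells also contain fluconazole at 8 µg/ml as a sub-toxic cotreatment; 0% = median of DMSO wells and 100% = median of geldanamycin control wells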
Mdm2 MdmX conf: confirmation of human Mdm2/MdmX interaction inhibitors; shares compounds with Mdm2-MdmX inh; Mdm2-MdmX binding, luminescent assay; inhibition, % at 8 µM; 10,000 compounds, 55% hits; AID 489028; in the data active = inhibition above about 40%
Full FLuc ctr: full-length luciferase inhibition in Mdm2/MdmX counter-screen; inhibition, % at 8 µM; 6,200 compounds, 77% hits; SaOS-2 full-length luciferase counterscreen, luminescence; AID 504607; shares compounds with Mdm2-MdmX inh;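 active = mean inhibition at 8 µM reaching about 37%, which flags the compound as non-specific, limit read from the data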;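 also: p53-null SaOS-2 cells with luciferase driven by a doxycycline-inducible promoter; compound on cells about two nights before reading with doxycycline added after day one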
* hit, by the source's call; . = not tested or not shown.

SMILES	CSC inhib	Mdm2-MdmX inh	MPTP inh	Beta cell apopt	Calb FLC	Mdm2 MdmX conf	Full FLuc ctr
O=C(NC(Cc1c[nH]c2ccccc12)C(=O)O)c1cccc(S(=O)(=O)N2CCCCC2)c1 (configuration not stated)	.	.	1	.	.	.	.
CCCCCCCCCCOC(=O)Cn1c(COc2cccc(C)c2)[n+](C)c2ccccc21	169*	86*	4	99*	49	71*	25
COc1ccc(NC(=O)c2c(N)no[n+]2[O-])c(OC)c1	8	4	0	-5	-37	.	.
CCCCCCn1c2c(c(=N)c3c1CCC3)CCC2	25	67*	4	109*	-4	60*	39*
CC(=O)NC1=C(C#N)C(c2ccccc2)c2c(ccc3ccccc23)O1 (configuration not stated)	78*	29	2	-5	-1	.	.
Cc1ccc(-n2nnnc2SC(C(=O)c2c[nH]c3ccccc23)c2ccccc2)cc1 (configuration not stated)	86*	60*	0	1	3	65*	56*
COc1ccc(-c2sc3cc4c(cc3c2-c2ccc(OCCN3CCCCC3)cc2)OCO4)cc1	.	70*	-1	.	.	24	.
Cc1ccccc1NC(=O)CN1C(=O)NC2(CCc3ccccc32)C1=O (configuration not stated)	-16	3	-2	-1	.	.	.
O=[N+]([O-])c1ccc(-c2nc(Nc3ccc(O)cc3)c3ccccc3n2)cc1	47	70*	4	8	3	28	.
CNCc1ccccc1Sc1cc(O)ccc1O	.	91*	2	-2	.	19	.
CCOC(=O)c1c(NC(=O)CSc2nnc(-c3c[nH]c4ccccc34)n2CCOC)sc2c1CCCCC2	15	56*	-1	32	-1	17	.
CC(C)(C)OC(=O)N1CCC(C(=O)Nc2ccc(C(=O)N3CCCCC3)cc2)CC1	.	.	0	.	.	.	.
COc1ccc(C(=O)C(=O)N2CCN(c3ccc(C)cc3)CC2)cc1OC	.	.	1	.	.	.	.
COc1ccccc1C(=O)NCCC(=O)NCC1CCCO1 (configuration not stated)	-11	-5	0	-6	.	.	.
CCC(C(=O)Nc1cc(Cl)ccc1OC)c1ccccc1 (configuration not stated)	-1	20	1	-1	-9	.	.
CCOc1ccc(N(CC(=O)Nc2ccccc2OCC)S(=O)(=O)c2c(C)noc2C)cc1	46	65*	2	41	10	62*	90*
Cc1cc2nc(-c3ccccc3)c(CC(C)(C)C)n2c(C)c1Br	.	.	2	.	.	.	.
N#CCC(=O)Nc1ccc(C(=O)OC(C(=O)Nc2cc(C(F)(F)F)ccc2Cl)c2ccccc2)cc1 (configuration not stated)	14	52*	1	-6	.	39	71*
O=C(C=Cc1cccc(O)c1)c1ccccc1O	.	.	6	.	.	.	.
CCCCNC(=O)C(C)N(CCN(C)C)C(=O)CCCN1C(=O)NC(c2ccc([N+](=O)[O-])cc2)C(C(=O)OCc2ccccc2)=C1C (configuration not stated)	.	68*	-4	.	.	23	.
COc1cc(/C=C2/C(=O)N(C)C(=S)N2C)ccc1OCc1cccc(F)c1	-14	88*	0	0	4	24	.
Oc1c(C(c2ccccn2)N2CCC(Cc3ccccc3)CC2)cc(Cl)c2cccnc12 (configuration not stated)	.	56*	.	16	105*	38	33
N#C/C(=C\c1ccc(OCc2ccc(C(=O)O)cc2)cc1)C(=O)N1CCOCC1	25	55*	1	4	-2	44*	21
CCN1C(=O)c2cccc3c(S(=O)(=O)N(C(C)=O)c4ccc(OC(C)=O)cc4)ccc1c23	7	61*	2	14	.	1	.
Cc1ccc(C(=O)NCCOc2ccc(Cl)cc2)cc1	-5	-31	1	-6	-4	.	.
SMILES	CSC inhib	Mdm2-MdmX inh	MPTP inh	Beta cell apopt	Calb FLC	Mdm2 MdmX conf	Full FLuc ctr
C=CCSc1nc2ccccc2n1C(=O)/C=C/c1cc(OC)c(OC)c(OC)c1	.	100*	-1	-7	-31	95*	3
Cc1ccc(N2CCN(S(=O)(=O)N3CCCCC3)CC2)cc1Cl	15	-25	0	-8	5	.	.
Cc1ccc(C(=O)N2CCC2(C)C(=O)NC(C)C)cc1 (configuration not stated)	.	.	0	.	.	.	.
COc1ccc(C2CC(c3ccccc3OC(C)=O)=NN2C(=O)/C=C/c2ccccc2)cc1 (configuration not stated)	-4	-2	3	23	36	.	.
COCCCNC(=O)c1ccc2c3c(onc13)-c1ccccc1C2=O	23	-68	7	19	-14	.	.
Cc1ccccc1-c1cnc(C(O)c2c(C)cccc2C)[nH]1 (configuration not stated)	.	.	1	.	.	.	.
Cn1nnnc1Sc1ncnc2scc(-c3ccc(C#N)cc3)c12	44	87*	0	-40	.	79*	60*
Cc1ccccc1NC(=O)c1ccc(N/N=C/c2ccccc2O)c([N+](=O)[O-])c1	7	74*	1	11	-4	22	62*
COc1ccc(-c2oc(NC(=O)CSc3nncn3C)c(C#N)c2-c2ccc(OC)cc2)cc1	0	63*	1	2	0	54*	70*
COc1ccc(NC(=O)CSc2nc3nc(-c4cccs4)cc(C(F)(F)F)c3c(=O)[nH]2)c(OC)c1	14	1	23	-3	1	.	.
COc1ccc(C2=NS(=O)(=O)N(C)C(C(=O)Nc3ccc(F)cc3F)=C2)cc1	7	33	-1	1	11	.	.
CCc1cc2c(=O)[nH]c(-c3ccccn3)nc2s1	.	72*	-2	66	20	26	46*
CCOC(=O)C1CCCN(C(=O)c2cccc(C(F)(F)F)c2)CC1 (configuration not stated)	.	.	-1	.	.	.	.
Cc1c(-c2ccc(Cl)cc2)oc(=O)c2c(N)n(-c3ccccc3)nc12	41	86*	1	23	-4	7	.
CC(=O)NC(c1ccccc1)c1cc([N+](=O)[O-])c2cccnc2c1O (configuration not stated)	120*	63*	-19	37	6	67*	50*
CC1CC(C)CN(CCCNC(=O)c2ccc3c(c2)N(Cc2ccccc2)C(=O)c2ccccc2S3=O)C1 (configuration not stated)	8	64*	2	7	5	41*	69*
Cc1ccc([C@H]2N[C@]3(CCCN(Cc4ccc(C(F)(F)F)cc4)C3=O)[C@H]3C(=O)N(Cc4ccccc4)C(=O)[C@@H]23)cc1	.	.	-2	.	.	.	.
CN(C(=O)c1ccccc1F)C(c1ccccc1)c1ccccc1	-7	4	-1	1	-22	.	.
CCN1CCN(CCCNC(=O)c2ccc3c(c2)NC(=O)c2ccccc2S3)CC1	-3	-1	-2	-6	0	.	.
